ssDAF-12 act = S. stercoralis DAF-12 nuclear receptor activators, primary screen, cell-based, luminescence, HEK293, GRIP1 co-expression, lit1-tk-luc | Nuclear hormone receptor DAF-12 (Strongyloides stercoralis) | HEK293 ssDAF-12/GRIP1 lit1-tk-luc reporter; % of 3 µM dafachronic acid response | activation, % at 6.8 µM | 370,000 tested, 1% active | AID 652126, 2013;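 active means activation above the mean over all tested compounds plus 3 SD, cut at about 0.9% in these data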;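 further: 0% = DMSO-only wells and 100% = 3 µM delta7-dafachronic acid wells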
hcDAF-12 act = H. contortus DAF-12 nuclear receptor activators, primary screen, cell-based, luminescence, HEK293, lit1-tk-luc reporter; AID 652067, 2013; HEK293 hcDAF-12 lit1-tk-luc reporter; 0% DMSO, 100% Δ7-dafachronic acid; 370,000 tested, 1.4% active; activation, % at 6.8 µM;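 active means activation above the mean of all tested compounds plus 3 SD, cut at about 5.5% in these data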;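 further: 100% = response to 3 µM Δ7-dafachronic acid high control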
hgDAF-12 ag = H. glycines DAF-12 receptor agonists, primary screen, cell-based, luminescence, HEK293, GAL4 fusion, UAS-luciferase | Nuclear hormone receptor DAF-12 (Heterodera glycines), GAL4 fusion | HEK293 GAL4-hgDAF12 UAS-luciferase reporter, agonist luminescence; normalized to butyrate control | activation, % at 6.8 µM | 370,000 tested, 1.8% active;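 active means activation above a cutoff set at the mean of all screened compounds plus 3 SD, cut at about 10% in these data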;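 further: 0% = DMSO wells and 100% = sodium butyrate wells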
DAX1 inh-1 = DAX1 (NR0B1) inhibitors on StAR promoter, primary screen, cell-based, luminescence, SF-1 (NR5A1), full-length DAX-1. HEK293T StAR-luciferase reporter, SF-1/DAX-1 repression relief. inhibition, % at 6.8 µM. 370,000 tested, 1.1% active;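 active means inhibition above the mean over all tested compounds plus 3 SD, cut at about 3.6% in these data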;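 further: 0% = DAX-1 cells with DMSO and 100% = cells lacking DAX-1 with DMSO; higher inhibition means more luminescence from relief of DAX-1 repression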
DAX1 inh-2 = DAX1 (NR0B1) inhibitors, primary screen, cell-based, HEK293, Gal4-DAX1, luciferase luminescence. Nuclear receptor subfamily 0 group B member 1 (Homo sapiens), P51843. HEK293 Gal4-DAX1 luciferase reporter. inhibition, % at 6.75 µM. 340,000 tested, 0.99% active. AID 504766, 2011;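 active means inhibition above the mean over all tested compounds plus 3 SD, cut at about 4.2% in these data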;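 further: 0% = DAX1-transfected cells with DMSO and 100% = empty-vector control cells with DMSO; inhibition shows as a rise in luminescence from relieved DAX1 repression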
Target sequence (P51843 207-470 limits assumed): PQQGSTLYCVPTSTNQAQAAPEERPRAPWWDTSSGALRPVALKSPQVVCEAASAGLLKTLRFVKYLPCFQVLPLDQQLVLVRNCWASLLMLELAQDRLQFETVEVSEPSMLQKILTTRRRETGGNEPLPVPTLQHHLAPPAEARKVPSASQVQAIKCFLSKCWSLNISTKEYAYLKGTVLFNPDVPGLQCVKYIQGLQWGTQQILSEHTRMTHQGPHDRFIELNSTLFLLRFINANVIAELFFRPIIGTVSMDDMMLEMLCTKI
SMARCA2 act = SMARCA2 (BRM) function activators, primary screen, cell-based, luminescence, high throughput; activation, % at 9.1 µM; 370,000 tested, 1% active; MG213 cells, MMTV-luciferase reporter, dexamethasone, overnight; in the data active means activation above about 7.8%;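 further: 0% = vehicle wells and 100% = reference activator wells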
DAX1 inh confirm = DAX1 (NR0B1) inhibitors relieving SF-1 repression, confirmation, cell-based, luminescence, HEK293T, full-length DAX-1, SF-1 activated StAR promoter; shares compounds with DAX1 inh-1; HEK293T StAR-promoter luciferase reporter, SF-1/DAX-1 repression; inhibition, % at 6.8 µM; 2,400 tested, 87% active;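 active means inhibition above the average of every tested compound plus 3 SD, cut at about 3.8% in these data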;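 further: 0% = DAX-1 cells with DMSO and 100% = no DAX-1 control cells with DMSO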
SF1 AF2mut Luc = StAR reporter signal changes without DAX1, counter-screen for DAX1 inhibitor project, cell-based, luminescence, AF-2 mutant SF-1, transactivation; shares compounds with DAX1 inh-1; HEK293 StAR-luciferase, SF-1 AF2 mutant; inhibition, % at 6.8 µM; 2,400 tested, 78% active;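 active means inhibition above the mean of all tested compounds plus 3 SD, cut at about 3% in these data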;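 further: 0% = DAX-1 transfected cells with DMSO and 100% = cells without DAX-1 with DMSO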
SMARCA2 act conf = SMARCA2 (BRM) function activators, confirmation, cell-based, luminescence, triplicate; shares compounds with SMARCA2 act; MG213 cells, MMTV-luciferase with dexamethasone, overnight; MG213 cells expressing E1A, Rb sequestered; DMSO wells 0%, reference activator 100%; activation, % at 9.1 µM; 3,500 tested, 30% active; AID 652260, 2013;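 active means activation above its plate's cutoff, the mean activation of tested wells plus 3 SD, cut at about 7.9% in these data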
VP16 Luc act = GAL4-VP16 luciferase reporter activation, counter-screen for SMARCA2 (BRM) activator project, cell-based, pG5luc, luminescence, high throughput; 3,500 tested, 41% active; HEK293 GAL4-VP16 pG5luc reporter; scaled: DMSO wells 0%, SAHA wells 100%; shares compounds with SMARCA2 act; AID 686939, 2013; activation, % at 9.1 µM;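 active means activation above the solvent-only control well mean plus 3 SD, averaged across control plates, cut at about 5.2% in these data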
LXRb hcDAF ctr = LXR agonists, Gal4 luciferase reporter, confirmation, counter-screen for hcDAF-12 agonist project, cell-based, luminescence, HEK293, H. contortus campaign; HEK293 Gal4-LXR tk-luc reporter, 24 h; normalized: DMSO 0%, positive control 100%; AID 743027, 2013; shares compounds with hcDAF-12 act; activation, % at 6.8 µM; 3,400 tested, under 10 active;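 active means mean percent activation of the reporter above a cutoff set as the average over tested compounds plus their standard deviation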
hcDAF12 conf = H. contortus DAF-12 receptor agonists, confirmation, cell-based, luminescence, HEK293, lit1-tk-luc, triplicate; 3,400 tested, 61% active; activation, % at 6.8 µM; shares compounds with hcDAF-12 act; HEK293 hcDAF-12 lit1-tk-luc reporter; % of Δ7-dafachronic acid response;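 active means mean activation across triplicate tests above the threshold derived from the earlier primary screen, cut at about 5.5% in these data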;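 further: 0% = DMSO only wells and 100% = 3 µM Δ7-dafachronic acid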
hgDAF12 conf = H. glycines DAF-12 receptor agonists, confirmation, cell-based, luminescence, HEK293, GAL4-LBD fusion; shares compounds with hgDAF-12 ag; HEK293 GAL4-hgDAF12 luciferase reporter, agonist mode; percent of butyrate response; activation, % at 6.8 µM; 3,300 tested, 80% active; AID 743050, 2013;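 active means mean activation over triplicate wells above the hit cutoff derived from the earlier primary screen, cut at about 11% in these data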;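 further: 0% = DMSO low control and 100% = 2 mM sodium butyrate high control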
LXRb DAF12 ctr = LXR agonists, Gal4 luciferase reporter, confirmation, counter-screen for hgDAF-12 agonist project, cell-based, luminescence, HEK293, H. glycines campaign | AID 743051, 2013 | shares compounds with hgDAF-12 ag | activation, % at 6.8 µM | 3,300 tested, under 10 active | 24 h;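 active means mean activation of the triplicate above a set limit carried over from the primary screen, none filed active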
Active calls of the source: *; / = no result given. An excerpt weighted towards active compounds, which were near 4.8% of everything screened.

SMILES	ssDAF-12 act	hcDAF-12 act	hgDAF-12 ag	DAX1 inh-1	DAX1 inh-2	SMARCA2 act	DAX1 inh confirm	SF1 AF2mut Luc	hgDAF12 conf	LXRb DAF12 ctr	others
COc1cc2c(cc1OC)CN(C(=O)C1CCCN1S(=O)(=O)c1ccc(C)cc1)CC2 (centres undefined)	-1	-1	-2	-1	1	-2	/	/	/	/
c1ccc(-c2noc(-c3ccc4ccccc4c3)n2)cc1	-1	5	9	1	2	4	/	/	/	/
O=C(Nc1ccc(N2CCCC2)c(Cl)c1)c1ccccc1F	0	3	22*	5.1*	4	2	14*	4.8*	16*	1
Cn1c(N)c(C(=O)CCl)c(=O)n(Cc2ccccc2)c1=O	-1	-2	0	0	0	0	/	/	/	/
CCCCCn1c(SCC(=O)c2ccccc2)nc2cc(C(=O)NCC3CCCO3)ccc2c1=O (centres undefined)	-2	0	1	0	0	-2	/	/	/	/
COc1ccccc1C(=O)NNC(=O)c1cccc(Cl)c1	1	13*	17*	5.6*	1	2	14*	7.9*	16*	1	LXRb hcDAF ctr=1;hcDAF12 conf=7.5*
O=C1NC[C@@H](CCCCN2C[C@H](Cc3ccccc3)N(CCc3ccccc3)C(=O)C2=O)N(CCc2ccccc2)C1=O	-1	-2	-1	0	/	3	/	/	/	/
c1ccc(-c2noc(-c3ccc4c(c3)OCO4)n2)cc1	1.2*	6.3*	22*	5.0*	4	5	18*	7.7*	19*	1
Cc1cccc(NC(=O)C2C(C(=O)O)C3C=CC2C32CC2)c1C (centres undefined)	-1	-1	2	-1	0	1	/	/	/	/
O=C(/C=C/c1ccccc1Cl)Nc1cccc(O)c1	0	10*	24*	5.8*	-1	3	17*	11*	20*	1	LXRb hcDAF ctr=2;hcDAF12 conf=6.5*
CC(C)CCNC(=O)c1cc(S(=O)(=O)N2CCC3(CC2)OCCO3)ccc1F	-2	-2	-4	0	-1	1	/	/	/	/
Cc1sc(NC(=S)Nc2ccc(F)cc2)c(C(N)=O)c1C	-1	2	1	0	0	-3	/	/	/	/
O=C(/C=C/c1ccc(Cl)cc1)Nc1nccs1	1	8.6*	24*	11*	0	2	18*	10*	20*	1	LXRb hcDAF ctr=2;hcDAF12 conf=7.7*
Cc1ccc(/C(N)=N/OC(=O)c2cccs2)cc1	1.0*	12*	21*	6.5*	2	-1	5.9*	5.1*	17*	1	LXRb hcDAF ctr=1;hcDAF12 conf=5
COC(=O)[C@H]1C[C@]2(C(/C=C(\C)CCC=C(C)C)S(=O)(=O)c3ccccc3)c3ccccc3N[C@H]2N1 (some centres undefined)	-2	-1	-1	/	/	/	/	/	/	/
O=C(/C=C/c1ccco1)N1CCc2ccccc21	1.5*	16*	16*	10*	0	9.6*	13*	6.4*	21*	1	SMARCA2 act conf=17*;VP16 Luc act=10.0*;LXRb hcDAF ctr=2;hcDAF12 conf=11*
C/C(=N\Nc1cccc2cccnc12)c1ccccn1	2.0*	14*	28*	6.3*	-1	6	17*	7.8*	23*	1	LXRb hcDAF ctr=2;hcDAF12 conf=13*
COc1ccc(/C=C(\C#N)C(=O)OCC(=O)Nc2ccc(-c3nc4ccc(C)cc4s3)cc2)cc1	2.7*	8.4*	21*	8.3*	0	7.8*	6.7*	3.2*	21*	1	LXRb hcDAF ctr=2;hcDAF12 conf=10*
COc1cccc(-c2noc(-c3ccc4c(c3)OCO4)n2)c1	1.8*	5	17*	6.1*	4.3*	5	13*	4.0*	17*	1
C/C(=N\NC(=O)c1sccc1C)c1ccncc1	1.1*	9.1*	20*	18*	2	9.2*	4.9*	2.9*	14*	1	SMARCA2 act conf=9.4*;VP16 Luc act=10*;LXRb hcDAF ctr=1;hcDAF12 conf=2
COc1ccc(C2NN=C(c3ccc(C)cc3)S2)cc1 (centres undefined)	0	4	10	2	4	6	/	/	/	/
COc1ccc(/C=C/c2nc3ccccc3n2Cc2ccc(OC)c(OC)c2)cc1	0.9*	7.7*	27*	5.9*	0	5	19*	6.8*	15*	1	LXRb hcDAF ctr=1;hcDAF12 conf=8.6*

From PubChem BioAssay
